Compound activity as filed in PubChem.
ADAM17 inh: ADAM17 inhibitors, primary screen, biochemical, QFRET; AID 720648, 2013; 0.83% of 370,000 active; inhibition, % at 6.95 µM; Disintegrin and metalloproteinase domain-containing protein 17 (Homo sapiens), P78536; recombinant ADAM17, EDANS/DABCYL FRET peptide cleavage;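 active means inhibition above the mean of compounds lying between control limits plus 3 SD, set per campaign, cut at about 8.5% in these data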
Target sequence (P78536 215-824 limits assumed): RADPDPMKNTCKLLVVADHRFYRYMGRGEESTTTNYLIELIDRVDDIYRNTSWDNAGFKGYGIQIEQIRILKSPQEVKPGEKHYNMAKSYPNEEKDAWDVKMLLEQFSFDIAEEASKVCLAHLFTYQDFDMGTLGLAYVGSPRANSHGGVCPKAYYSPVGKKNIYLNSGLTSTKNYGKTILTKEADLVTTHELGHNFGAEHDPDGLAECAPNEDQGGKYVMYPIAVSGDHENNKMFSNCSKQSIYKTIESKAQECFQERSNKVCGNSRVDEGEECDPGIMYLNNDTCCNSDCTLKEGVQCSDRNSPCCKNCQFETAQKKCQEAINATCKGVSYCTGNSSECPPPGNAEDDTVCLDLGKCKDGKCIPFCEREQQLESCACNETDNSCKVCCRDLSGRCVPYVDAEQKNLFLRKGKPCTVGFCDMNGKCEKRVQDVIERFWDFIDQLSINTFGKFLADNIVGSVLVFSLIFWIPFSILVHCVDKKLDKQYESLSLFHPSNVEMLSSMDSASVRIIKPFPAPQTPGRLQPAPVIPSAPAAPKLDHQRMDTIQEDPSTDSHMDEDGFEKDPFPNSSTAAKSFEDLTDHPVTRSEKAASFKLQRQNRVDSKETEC
KLK7 zymogen act: proKLK7 zymogen activators, primary screen, biochemical, fluorescence intensity; Kallikrein-7 (Homo sapiens), P49862; purified proKLK7, EDANS-DABCYL substrate fluorescence; 100% is mature enzyme control, 0% vehicle; activation, % at 7 µM; 0.9% of 370,000 active; AID 652039, 2013;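 active means activation above the mean of all tested compounds plus 3 SD, computed per campaign excluding outliers beyond control limits, cut at about 13% in these data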
PLCb3 inh: human PLC-beta3 inhibitors, primary screen, biochemical, fluorescence; 1-phosphatidylinositol 4,5-bisphosphate phosphodiesterase beta-3 (Homo sapiens), Q01970; Purified PLC-beta3, fluorogenic substrate; inhibition, % at 12.2 µM; 0.18% of 370,000 active; AID 720704, 2013; in the data active means inhibition above about 11%
PLCg1 inh: PLC-gamma1 enzyme inhibitors, primary screen, biochemical, fluorescence, purified enzyme; 1-phosphatidylinositol 4,5-bisphosphate phosphodiesterase gamma-1 (Homo sapiens), P19174; fluorogenic substrate; inhibition, % at 12.2 µM; 0.84% of 370,000 active; AID 720700, 2013; in the data active means inhibition above about 9.5%
ADAM10 inh: human ADAM10 inhibitors, primary screen, biochemical, QFRET, HTS. AID 720582, 2013. recombinant ADAM10, EDANS/DABCYL FRET peptide cleavage, 3 h. 0.62% of 370,000 active. Disintegrin and metalloproteinase domain-containing protein 10 (Homo sapiens), O14672. inhibition, % at 7 µM;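 active means inhibition above a per-campaign cutoff equal to the mean of compounds falling between control-based bounds plus 3 SD, cut at about 20% in these data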
sPLA2-III inh: human group III sPLA2 inhibitors, primary screen, biochemical, QFRET, BODIPY PC-A2 liposome substrate | AID 743126, 2013 | 0.56% of 370,000 active | Group 3 secretory phospholipase A2 (Homo sapiens), Q9NZ20 | QFRET BODIPY PC-A2 liposome hydrolysis, fluorescence | inhibition, % at 12.2 µM;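 active means inhibition above mean plus 3 SD of compounds lying within the high and low control bounds, cut at about 19% in these data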
ADAM10 confirm: human ADAM10 inhibitors, confirmation, biochemical, QFRET, triplicate; shares compounds with ADAM10 inh; ADAM10 QFRET peptide cleavage, EDANS fluorescence; inhibition, % at 6.95 µM; 1% of 2,100 active; AID 743208, 2013;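 active means inhibition above about 20% chosen separately for each screening run, limit read from the data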
ADAM17 counter: ADAM17 inhibitors, counter-screen for ADAM10 exosite inhibitor project, biochemical, QFRET, high throughput | ADAM17 QFRET peptide cleavage, EDANS fluorescence | inhibition, % at 6.95 µM | 0.5% of 2,100 active | AID 743214, 2013 | shares compounds with ADAM10 inh;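 active means mean triplicate inhibition above the solvent-only control wells' mean plus 3 SD, cut at about 12% in these data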
ADAM10 counter: ADAM10 inhibitors, counter-screen for ADAM17 exosite inhibitor project, biochemical, FRET, human ADAM10 | shares compounds with ADAM17 inh | recombinant ADAM10, EDANS/DABCYL FRET peptide cleavage, 3 h | inhibition, % at 6.95 µM | 47% of 2,900 active | AID 743256, 2014;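 active means mean inhibition over the triplicate runs exceeds the activity threshold set in the earlier primary screen, cut at about 20% in these data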
ADAM17 confirm: ADAM17 inhibitors, hit retest, confirmation, biochemical, QFRET peptide cleavage; inhibition, % at 6.95 µM; 65% of 2,900 active; recombinant ADAM17, EDANS/DABCYL QFRET peptide cleavage; shares compounds with ADAM17 inh;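 active means mean inhibition across replicates above the hit cutoff set in the primary screen, cut at about 8.5% in these data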
Of the large screens only hits and unclear results are named; the others gave an inactive call (follow-up assays come after a bar, where shown); ! = not confirmed by another sample. The list is not random: actives were taken first. Their share in the collection is about 3.4%.

O=C(NCC(F)(F)F)c1cc2c(c(-c3cccc(-c4ccccc4F)c3)n1)[C@@H](CCO)N(C(=O)CC1CC1)C2	ADAM17 inh 10, ADAM10 inh 20 | ADAM10 confirm inactive | ADAM17 counter inactive | ADAM10 counter inactive | ADAM17 confirm 11
Cc1ccccc1-c1noc(-c2ccc(O)cc2)n1	ADAM17 inh 12.9, ADAM10 inh 32.6 | ADAM10 confirm inactive | ADAM17 counter inactive | ADAM10 counter inactive | ADAM17 confirm 12.0
Nc1cc(Cl)ccc1C(=O)OCC(=O)NC1CCS(=O)(=O)C1 (configuration not stated)	none
COC(=O)C[C@H]1CC[C@H]2[C@H](COc3ccc(NC(=O)Nc4ccccc4F)cc3C(=O)N2C)O1	none
O=C(COC(=O)/C=C/c1ccccc1)Nc1ccc2c(c1)OCCO2	none
COc1ccc(NC(=O)COC(=O)CCCOc2ccc(Cl)cc2Cl)cc1	ADAM17 inh 10, ADAM10 inh 24 | ADAM10 confirm inactive | ADAM17 counter inactive | ADAM10 counter inactive | ADAM17 confirm inactive
O=C(Nc1ccc(F)cc1)c1nsc(Cl)c1Cl	none
C[C@H]1[C@@H](OC(=O)NCc2ccc(C(F)(F)F)cc2)CC[C@@]23CCCN2C(=O)CCC[C@@H]13	none (no result: KLK7 zymogen act)
O=S(=O)(Nc1ccc2c(c1)OCCO2)c1ccc2oc3ccccc3c2c1	ADAM17 inh 11, ADAM10 inh 24 | ADAM10 confirm inactive | ADAM17 counter inactive | ADAM10 counter 26 | ADAM17 confirm 14
COc1ccc(OC)c(-c2csc(NC(=O)CSc3ccccc3)n2)c1	ADAM17 inh 10, ADAM10 inh 20 | ADAM10 confirm inactive | ADAM17 counter inactive | ADAM10 counter 25 | ADAM17 confirm 11
Cc1cccc(NS(=O)(=O)c2cc(C(=O)NCCC3=CCCCC3)ccc2Cl)c1	ADAM17 inh 8.7, ADAM10 inh 21.1 | ADAM10 confirm inactive | ADAM17 counter inactive | ADAM10 counter 21.4 | ADAM17 confirm 11.7
O=C(Nc1nc(-c2ccc(S(=O)(=O)N3CCOCC3)cc2)cs1)c1ccccc1	ADAM17 inh 11!, ADAM10 inh 21! | ADAM10 confirm inactive | ADAM17 counter inactive | ADAM10 counter inactive | ADAM17 confirm inactive
Cc1cc(=O)oc2c(C)c(OCC(=O)N3CCN(C(=O)C4COc5ccccc5O4)CC3)ccc12 (configuration not stated)	none
COCc1cn([C@H]2C[C@@H]3O[C@H](CO)CC[C@@H]3O[C@@H]2CCc2ccc(-c3ccc(OC)cc3)cc2)nn1	none
